ANO1 activ: activators or potentiators of mouse TMEM16A chloride channel. HEK293 TMEM16A/YFP-H148Q/I152L, iodide quench fluorescence; stronger effect = lower value. Q8BHY3. actives 0.3% (n = 340,000). AID 623877. B-score at 10 µM;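 active = fluorescence-ratio B-score plate-corrected deviation score at least 3 library SD below zero, with starting fluorescence score within 5 deviations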;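 note: channel opened by trigger with iodide after compound preincubation; score built on the fluorescence ratio of max minus min over baseline; more negative score means more quench and so TMEM16A activation or potentiation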
Target sequence (Q8BHY3 whole entry, looked up): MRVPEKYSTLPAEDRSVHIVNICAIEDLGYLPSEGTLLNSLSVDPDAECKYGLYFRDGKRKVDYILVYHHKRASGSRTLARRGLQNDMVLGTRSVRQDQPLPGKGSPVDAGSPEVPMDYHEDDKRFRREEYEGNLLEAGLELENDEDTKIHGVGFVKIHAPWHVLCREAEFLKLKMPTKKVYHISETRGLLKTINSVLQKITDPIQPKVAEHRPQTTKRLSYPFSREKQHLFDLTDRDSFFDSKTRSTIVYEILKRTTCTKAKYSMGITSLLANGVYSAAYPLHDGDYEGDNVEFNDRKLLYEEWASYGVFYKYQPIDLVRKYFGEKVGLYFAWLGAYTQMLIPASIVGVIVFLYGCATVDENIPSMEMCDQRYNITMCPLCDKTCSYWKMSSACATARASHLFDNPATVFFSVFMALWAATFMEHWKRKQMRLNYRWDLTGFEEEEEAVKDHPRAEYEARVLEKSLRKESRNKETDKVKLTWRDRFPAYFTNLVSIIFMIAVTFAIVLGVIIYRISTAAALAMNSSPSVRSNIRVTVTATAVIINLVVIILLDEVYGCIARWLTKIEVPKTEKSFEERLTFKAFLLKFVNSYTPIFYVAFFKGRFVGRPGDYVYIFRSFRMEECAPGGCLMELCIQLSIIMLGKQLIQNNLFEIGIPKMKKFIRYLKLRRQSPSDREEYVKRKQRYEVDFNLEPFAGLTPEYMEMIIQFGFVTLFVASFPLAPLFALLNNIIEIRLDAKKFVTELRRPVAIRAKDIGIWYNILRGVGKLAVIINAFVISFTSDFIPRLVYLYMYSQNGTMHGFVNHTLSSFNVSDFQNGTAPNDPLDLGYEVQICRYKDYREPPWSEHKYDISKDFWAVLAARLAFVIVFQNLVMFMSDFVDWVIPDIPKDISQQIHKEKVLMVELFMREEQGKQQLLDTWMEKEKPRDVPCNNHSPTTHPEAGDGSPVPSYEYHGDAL
GPR7 antag: human neuropeptides B/W receptor 1 antagonism; GPR7-expressing cells, fluorescence antagonist assay; inhibition, % at 4.4 µM; actives 1.1% (n = 290,000); in the data active = inhibition above about 16%, passing the limit was not always enough;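 note: cells stimulated with the agonist NPW; 0% = agonist with vehicle and 100% = vehicle without agonist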
TMEM16A inh: mouse TMEM16A channel inhibition, primary screen; actives 1.2% (n = 310,000); Q8BHY3; normalized B-score (activity score, 25-100; higher = stronger inhibition) at 10 µM; HEK293 TMEM16A/YFP iodide influx fluorescence, ionomycin; AID 588511;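 active = ratio plate-corrected score three or more library SD toward inhibition, starting fluorescence score within five deviations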;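 note: score derived from kinetic fluorescence span divided by baseline fluorescence per well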
CHT inh: inhibitors of human choline transporter CHT. Q9GZV3. CHT-expressing cells, membrane potential dye, choline response; stronger effect = lower value. B-score at 10 µM. actives 0.86% (n = 310,000);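 active = B-score over 3 SD under the library average, and starting fluorescence ratio not unusually high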;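 note: choline stimulus applied at its EC90 after an EC20 pre-addition; B-score computed on integrated fluorescence ratio after choline addition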
CHT PAM: human CHT allosteric activation; Q9GZV3; actives 0.49% (n = 310,000); CHT-expressing cells, membrane potential dye, choline EC20; stronger effect = higher value; LV-AA mutant CHT in HEK293 cells; B-score at 10 µM;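 active = initial fluorescence not abnormally high and integrated response B-score, plate-corrected, over 3 SD above library mean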
Kir21 inh: Kir2.1 (mouse) channel inhibition | HEK293-Kir2.1, FluxOR thallium flux fluorescence; stronger effect = lower value | B-score at 10 µM | actives 0.85% (n = 310,000) | AID 1672;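 active = fluorescence ratio B-score at or below minus 3 SD of library scores, with starting-brightness B-score within 2 SD, cut at about -4.2 in these data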;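 note: channel flux triggered by added potassium and thallium sulfate stimulus; B-score of peak minus minimum fluorescence over baseline after thallium stimulus; more negative B-score means stronger Kir2.1 block with less thallium influx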
CHT inh conf: confirmation of human choline transporter CHT inhibitors; shares compounds with CHT inh; CHT-expressing cells, choline membrane potential dye; LV-to-AA substituted CHT, HEK293 cells; CHT activity remaining % of control (stronger effect = lower value), % at 10 µM; actives 70% (n = 2,400); AID 493221;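 active = choline transporter activity left, mean of duplicates at 10 µM, below buffer-only control mean minus 3 SD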;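 note: depolarization triggered by choline at its EC90 following an EC20 pre-addition; 0% = hemicholinium-3 full block and 100% = buffer-only control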
HEK293 CHT ctr: activity in parental HEK293 cells lacking CHT; membrane potential dye, choline response; active = decrease or increase beyond buffer ±3SD; actives 4% (n = 2,400); shares compounds with CHT inh; membrane potential ratio readout (active if shifted either direction beyond buffer ±3SD; no single direction) at 10 µM;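 note: parental cells lack the transporter so any hit is non-specific; ratio is peak minus trough fluorescence over baseline after EC90 choline challenge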
Active calls of the source: *. A selection: hits, their analogues and other compounds. The true share with any hit is near 3.7%.

`Cc1cc2ncn(-c3ncnc4sc(C)c(C)c34)c2cc1C` gave ANO1 activ inactive, GPR7 antag -10, TMEM16A inh inactive, CHT inh inactive, CHT PAM inactive and Kir21 inh 0.01.
`Cc1ccc(C(=O)Nc2ncccc2O)cc1S(=O)(=O)N1CCCCC1` gave ANO1 activ inactive, TMEM16A inh inactive, CHT inh inactive, CHT PAM inactive and Kir21 inh -0.3.
Screening CC(=O)OCCCCCCCCCCC[N+]1(C)CCCCC1 returned ANO1 activ inactive, GPR7 antag -5, TMEM16A inh inactive, CHT inh -8.3*, CHT PAM inactive, Kir21 inh -1.5, CHT inh conf 27%* and HEK293 CHT ctr inactive.
For N#C/C(=C\c1ccc(O)c(Br)c1)C(=O)NCc1ccccc1 the results were ANO1 activ inactive, GPR7 antag -16, TMEM16A inh inactive, CHT inh -6.4*, CHT PAM inactive, Kir21 inh 1.6, CHT inh conf 64%* and HEK293 CHT ctr inactive.
Cc1ccc(NC(=O)CSCC(=O)OC(C)C(=O)Nc2ccc(S(N)(=O)=O)cc2)c(C)c1 (stereo not given) was read as ANO1 activ inactive, TMEM16A inh inactive, CHT inh inactive, CHT PAM inactive and Kir21 inh 0.11.
For O=C(NNC(=S)NC(=O)c1cccs1)c1ccc(O)cc1 the results were ANO1 activ inactive, GPR7 antag 2, TMEM16A inh inactive, CHT inh inactive, CHT PAM inactive and Kir21 inh -1.2.
`N#Cc1ccccc1COC(=O)c1cccnc1N` gave ANO1 activ inactive, GPR7 antag -19, TMEM16A inh inactive, CHT inh -5.7*, CHT PAM inactive, Kir21 inh -0.85, CHT inh conf 65%* and HEK293 CHT ctr inactive.
Screening COC(=O)COc1ccc(S(=O)(=O)N2CCN(c3ccccc3F)CC2)cc1 returned ANO1 activ inactive, GPR7 antag 3, TMEM16A inh inactive, CHT inh -5.2*, CHT PAM inactive, Kir21 inh 0.01, CHT inh conf inactive and HEK293 CHT ctr inactive.
Screening C=CCOc1ccc(C(=O)O)cc1Cl returned ANO1 activ inactive, GPR7 antag -6, TMEM16A inh inactive, CHT inh inactive, CHT PAM inactive and Kir21 inh -0.02.
Cn1cc(-c2ccno2)c(C(=O)O)n1 was read as ANO1 activ inactive, GPR7 antag -10, TMEM16A inh inactive, CHT inh inactive, CHT PAM inactive and Kir21 inh 2.
Screening COc1ccc(C(C(=O)NC2CCCCC2)N(CC2CCCO2)C(=O)C2COc3ccccc3O2)cc1OC (stereo not given) returned ANO1 activ inactive, GPR7 antag -13, TMEM16A inh inactive, CHT inh -5.9*, CHT PAM inactive, Kir21 inh 1.4, CHT inh conf inactive and HEK293 CHT ctr inactive.
Screening CC(Oc1cccc2cccnc12)C(=O)N/N=C/c1ccc2c(c1)OCO2 (stereo not given) returned ANO1 activ inactive, TMEM16A inh inactive, CHT inh inactive, CHT PAM inactive and Kir21 inh -1.3.
Screening CCN(c1ccccc1)S(=O)(=O)c1ccc(Cl)c(NC(=O)CNCc2ccccc2OC)c1 returned ANO1 activ inactive.
Screening Cc1cc(C(=O)Cn2ncc(Cl)c(Cl)c2=O)c(C)n1CC(F)(F)F returned ANO1 activ inactive, GPR7 antag -12, TMEM16A inh inactive, CHT inh -5.6*, CHT PAM inactive, Kir21 inh -0.91, CHT inh conf 44%* and HEK293 CHT ctr inactive.
`OC(CN1CCCCC1)Cn1c2ccccc2c2ccccc21` (stereo not given) gave ANO1 activ inactive, GPR7 antag 23, TMEM16A inh inactive, CHT inh inactive, CHT PAM inactive and Kir21 inh 1.2.
COc1ccccc1C(=O)Nc1onc(C)c1C#N was read as ANO1 activ inactive, GPR7 antag -2, TMEM16A inh inactive, CHT inh -6.4*, CHT PAM inactive, Kir21 inh -0.56, CHT inh conf inactive and HEK293 CHT ctr inactive.
`Cc1nn(CC2CC2)c(=O)n1-c1ccc(Oc2ccccc2)cc1` gave ANO1 activ inactive, GPR7 antag 6, TMEM16A inh inactive, CHT inh -12*, CHT PAM inactive, Kir21 inh -0.5, CHT inh conf 59%* and HEK293 CHT ctr inactive.
For COc1ccc(CN2CCC(Cc3ccccc3)CC2)cc1OC the results were ANO1 activ inactive, GPR7 antag 0, TMEM16A inh inactive, CHT inh inactive, CHT PAM inactive and Kir21 inh -0.44.
Screening O=C(CN(C(=O)CNC(=O)c1cccs1)c1ccc(F)cc1)NC1CCCCC1 returned ANO1 activ inactive, GPR7 antag 2, TMEM16A inh inactive, CHT inh inactive, CHT PAM inactive and Kir21 inh 0.67.
For Cc1cc(NS(=O)(=O)c2ccc(NC(=O)/C=C/c3c(F)cccc3Cl)cc2)nc(C)n1 the results were ANO1 activ inactive, GPR7 antag -3, TMEM16A inh inactive, CHT inh -5.7*, CHT PAM inactive, Kir21 inh 1.1, CHT inh conf 31%* and HEK293 CHT ctr inactive.
Screening CC(=O)Nc1ccc(Oc2ncccn2)c(Cl)c1 returned ANO1 activ inactive, GPR7 antag -2, TMEM16A inh inactive, CHT inh -5.6*, CHT PAM inactive, Kir21 inh -0.5, CHT inh conf inactive and HEK293 CHT ctr inactive.
`COc1ccc(NC(=O)CN(C)C(=O)CSCc2ccc(C)cc2)cc1` gave ANO1 activ inactive, TMEM16A inh inactive, CHT inh inactive, CHT PAM inactive and Kir21 inh -0.29.
CC1CCCC(C)N1CCCNC(=O)CN1C(=O)c2cccnc2Oc2ccc(Cl)cc21 (stereo not given) was read as ANO1 activ inactive, GPR7 antag -6, TMEM16A inh inactive, CHT inh -7.1*, CHT PAM inactive, Kir21 inh 3.2, CHT inh conf 19%* and HEK293 CHT ctr inactive.

Source: PubChem BioAssay
